From PubChem
TDP1 cell CPT: qHTS for Inhibitors of human tyrosyl-DNA phosphodiesterase 1 (TDP1): qHTS in cells in presence of CPT; chicken DT40 Tdp1-/-;hTDP1 cells + 20 nM CPT, ATP luminescence, 48 h; Potency, µM (titrated, usually from 46.2 µM), for the others: top-dose activity change, negative = growth inhibition, actives largely listed as inhibitors; 420,000 compounds, 12% hits; AID 686979, 2013; further: nearly all actives have a fitted effect of over 55% in size
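Chicken DT40 Tdp1-/- cells complemented with human TDP1, 400 cells/well, exposed to compounds plus 20 nM camptothecin for at least 48 h at 37 C; viability read as ATP content by CellTiter-Glo luminescence.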
TDP1 cell noCPT: qHTS for Inhibitors of human tyrosyl-DNA phosphodiesterase 1 (TDP1): qHTS in cells in absence of CPT | DT40 Tdp1-/- hTDP1 cells, no CPT, ATP luminescence, 48 h | 420,000 compounds, 15% hits | AID 686978, 2013 | Potency, µM (titrated, usually from 46.2 µM), for inactives: at the highest dose activity change, negative = growth inhibition, hits mostly inhibitors; further: nearly all actives have a fitted effect of over 55% in size
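Growth kinetics read by CellTiter-Glo luminescence after ≥48 hr at 37 °C. Cells: DT40 Tdp1-/- stably carrying human TDP1, 400 per well, compound exposure in the absence of CPT (DMSO vehicle).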
TDP1 block: qHTS Assay for Inhibitors of Tyrosyl-DNA Phosphodiesterase (TDP1); 350,000 compounds, 0.28% hits; recombinant TDP1, AlphaScreen DNA substrate cleavage; AID 485290, 2010; Potency, µM (doses to about 130 µM), for the others: top-dose activity change, negative = inhibition, hits mostly inhibitors; Tyrosyl-DNA phosphodiesterase 1 (Homo sapiens), Q9NUW8; further: nearly all actives have a fitted effect of over 40% in size
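Recombinant E. coli-expressed Tdp1 (1 nM) preincubated with compound 15 min at RT, then 5'-biotin/3'-phosphotyrosine-FITC DNA substrate (15 nM) added for 5 min. AlphaScreen beads (10 ug/ml) added, 10 min RT; tyrosine-FITC cleavage read as signal loss.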
RORg inh: qHTS for inhibitors of ROR gamma transcriptional activity | Drosophila S2 Gal4-RORgamma UAS-luciferase reporter, 20 h | 310,000 compounds, 5.4% hits | Potency, µM (doses to about 53.6 µM), for the others: at the highest dose activity change, negative = inhibition, actives largely listed as inhibitors | Nuclear receptor ROR-gamma (Mus musculus), P51450; further: nearly all actives have a fitted effect of over 60% in size
Target sequence (P51450 whole entry, looked up, the tested form may be a part): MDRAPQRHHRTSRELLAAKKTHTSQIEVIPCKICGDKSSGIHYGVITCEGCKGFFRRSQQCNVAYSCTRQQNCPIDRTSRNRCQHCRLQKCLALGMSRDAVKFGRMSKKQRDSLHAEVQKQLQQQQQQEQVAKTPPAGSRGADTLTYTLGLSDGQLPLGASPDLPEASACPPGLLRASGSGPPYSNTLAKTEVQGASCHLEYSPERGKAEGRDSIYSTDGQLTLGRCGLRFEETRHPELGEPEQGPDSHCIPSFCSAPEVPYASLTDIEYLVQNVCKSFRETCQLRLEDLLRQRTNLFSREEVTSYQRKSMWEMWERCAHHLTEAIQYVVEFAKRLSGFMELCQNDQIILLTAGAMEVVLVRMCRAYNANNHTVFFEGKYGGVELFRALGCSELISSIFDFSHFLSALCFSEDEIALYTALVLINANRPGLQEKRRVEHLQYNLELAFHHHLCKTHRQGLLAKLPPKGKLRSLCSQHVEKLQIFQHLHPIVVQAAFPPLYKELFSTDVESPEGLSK
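Luciferase reporter read in Schneider cells carrying Gal4-RORγ (mouse) and UAS-Photinus luciferase; cells given compound 1 h before 700 uM copper sulfate induction, then incubated 20 h at ambient temperature.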
VP16 counter: VP16 counterscreen qHTS for inhibitors of ROR gamma transcriptional activity. Drosophila S2 Gal4-VP16 UAS-luciferase, luminescence, 20 h. Potency, µM (highest dose often 53.6 µM), inactives show at the highest dose activity, negative = inhibition, most hits filed as inhibitors. 310,000 compounds, 3.5% hits;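 further: Gal4-VP16 expression switched on by copper sulfate through the metallothionein promoter; nearly all actives have a fitted effect of over 50% in size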
The depositor's hits bear a star; ? = inconclusive; . = no result given; [ ] = dose if it differs, or a comment. Hits are enriched below; roughly 19% of the tested compounds scored in any of these assays. The call rests on the fitted dose curve; in most records, active means well fitted curve in the direction sought with a large enough effect; inconclusive means small, poorly fitted or top-dose-only effect, or another doubt; inactive means no such curve, though single readings can be large; an effect the other way counts as inactive or inconclusive. On the % scale 0 is the no-effect control and ±100 the full control effect; potency means the concentration at half of the fitted maximal effect.

SMILES	TDP1 cell CPT	TDP1 cell noCPT	TDP1 block	RORg inh	VP16 counter
CC(=O)C1=C(C)Nc2ncnn2C1c1ccccc1F (stereo not given)	0.6%	9.0%	.	-15.7%	4.5%
Cc1ccc(C)c(Cn2c(=O)cc(C)c3c(C)nn(C)c32)c1	?	?	-3.2%	.	.
CN1CCN(C(CNC(=O)C(=O)Nc2ccc(F)cc2)c2cccnc2)CC1 (stereo not given)	-21.5%	-2.8%	3.9%	.	.
S=c1[nH]c(-c2ccc(Br)cc2)cn1CCc1ccccc1	1.9%	1.0%	2.6%	6.31µM*	20.1%[10 µM]
O=C(CCC(=O)Nc1ccc(F)cc1)N/N=C/c1cc([N+](=O)[O-])ccc1O	0.3%	?	5.0%	10µM*	-11.1%
CCn1c(SCc2ccc(Cl)cc2Cl)nc2nc3c(cc2c1=O)CCCC3	?	?	2.1%	7.08µM*	6.0%
COc1ccc(CNc2ccc3c(c2)CCC3)cc1Br	-12.4%	-0.3%	7.2%	.	.
O=C(CSc1ccc(-c2nc3ccccc3[nH]2)cn1)Nc1ccc2c(c1)OCCO2	-27.3%	-23.5%	-8.3%	-19.0%	-8.8%
CCOC(=O)c1c(CN(CC)CC)n(-c2ccccc2)c2ccc(O)cc12	?	?	.	0.0%	-5.2%
CC(NC(=O)CCCc1c[nH]c2ccccc12)c1ccc(F)cc1 (stereo not given)	15.5%	-15.4%	6.9%	31.2%	-18.8%
Cc1n[nH]c(=S)n(/N=C/c2cccs2)c1=O	?	6.51µM*	7.1%	-41.7%	10.5%
O=c1[nH]c2c(oc3ccccc32)c(=O)n1Cc1ccccc1	-12.9%	?	.	0.3%	14.2%
C[C@H](NC(=O)c1ccc(C(C)(C)C)cc1)C(=O)N1CCOCC1	-0.3%	7.0%	0.3%	.	.
COc1cc(/C=N/NC(=O)CCN2CCN(C(c3ccccc3)c3ccccc3)CC2)ccc1O	13µM*	11.6µM*	8.2%	43.4%	-3.9%
O=C(Nc1cc(C(F)(F)F)ccc1N1CCCCC1)c1ccco1	-2.4%	?	3.3%	-15.6%	-0.7%
O=C(N/N=C/c1ccc(-c2cccc([N+](=O)[O-])c2)o1)[C@H]1C[C@@H]1c1ccccc1	29.1µM*	16.4µM*	0.0%	21.2%	0.9%
Cc1cc(C(=O)NNC(=O)c2cccc(N(C)C)c2)c(C)o1	-14.6%	4.0%	3.1%	-20.5%	-4.3%
COc1ccc(NCC(=O)N/N=C2\CCCC(C)C2)cc1 (stereo not given)	19.4%	2.1%	7.1%	-16.4%	-4.8%
Cc1ccc(S(=O)(=O)c2cn(C)c3cc(N4CCN(c5ccccc5)CC4)c(F)cc3c2=O)cc1	?	7.31µM*	2.5%	.	.
O=c1c(-c2ccc3c(c2)OCCO3)coc2c(CN3CCOCC3)c(O)ccc12	-22.0%	?	5.8%	13.4%	2.7%
CCC(C)n1c(=N)c(C(=O)NC2CCCC2)cc2c(=O)n3ccccc3nc21 (stereo not given)	-14.2%	?	.	.	.
COc1ccc(Br)cc1/C=C/C(=O)Nc1ccc(C)cc1	16.4µM*	16.4µM*	-3.0%	40.8%	-0.1%
COc1ccc(NC(=O)c2ccc(OCC3CCCO3)cc2)cc1OC (stereo not given)	-15.2%	-6.0%	-0.9%	.	.
Cn1c(N)c(C(=O)CSc2nn(-c3ccccc3)c(=S)s2)c(=O)n(C)c1=O	?	16.4µM*	-11.0%	.	.
CCCCCCCCN1C(=O)[C@H](CC(=O)NCCCCc2ccccc2)C[C@@]2(C(=O)OC)CC(C)(C)CC=C12	16.4µM*	20.6µM*	.	.	.
SMILES	TDP1 cell CPT	TDP1 cell noCPT	TDP1 block	RORg inh	VP16 counter
O=C1c2[nH]nc(-c3ccccc3O)c2C(c2cccc(O)c2)N1Cc1ccncc1 (stereo not given)	-6.3%	-11.8%	0.0%	.	.
CS(=O)(=O)N1CCC(C(=O)Nc2cccc([N+](=O)[O-])c2)CC1	-11.4%	0.5%	2.6%	-27.0%	-11.8%
Cc1c(C2C(C#N)=C(N)N(c3ccccc3C#N)C3=C2C(=O)CCC3)cnn1C (stereo not given)	-10.5%	1.2%	0.0%	0.1%	-5.1%
CC(C(=O)Nc1ccccc1-c1ccccc1)N1CCCCC1 (stereo not given)	-5.1%	?	-7.0%	23.7%	2.9%
CCCN(CC(=O)Nc1ccccc1C)C(=O)c1ccc2ccccc2n1	?	?	-12.0%	.	.
COc1cccc(CNC(=O)Cn2c(=O)cc(C)c3c(C)nn(C)c32)c1OC	23.1µM*	18.4µM*	-0.6%	.	.
Cc1c(CCOC(=O)C23CC4CC(CC(C4)C2)C3)sc[n+]1CC#N	3.26µM*	5.17µM*	2.7%	-2.4%	-11.6%
CC(NC(=O)COC(=O)c1cc(NS(=O)(=O)c2ccc(Cl)c([N+](=O)[O-])c2)ccc1O)C1CC2CCC1C2 (stereo not given)	?	?	7.1%	?	11.2µM*
CNC(=O)COc1coc(CN2CCN(c3ccccc3OC)CC2)cc1=O	9.1%	7.5%	-0.1%	?	-3.2%
Cc1sc2ncn(CC(=O)N3CCN(c4ccc(Cl)cc4)CC3)c(=O)c2c1S(=O)(=O)N1CCN(c2ncccn2)CC1	11.6µM*	?	5.9%	.	.
CCC(C)N(C(=O)CSc1nncn1C)C1CCS(=O)(=O)C1 (stereo not given)	-12.1%	-11.0%	0.5%	.	.
CCC(C)(C)C1CCC2(CC1)NC(=O)N(CC(=O)Nc1nc(-c3ccc(C)cc3)cs1)C2=O (stereo not given)	?	7.31µM*	5.6%	10.2%	3.0%
CCN(CC)S(=O)(=O)c1ccc(C(=O)Oc2cc(C)[nH]c(=O)c2[N+](=O)[O-])cc1	0.2%	6.6%	-3.5%	-12.6%	10.5%
COCc1cccc(-c2csc(C(C)(O)c3cccc(OC)c3)n2)c1 (stereo not given)	13µM*	?	.	.	.
O=C(O)[C@@H]1CCCN1C(=O)c1ccccc1N1C(=O)[C@@H]2Cc3c([nH]c4ccccc34)C(c3cccc(Cl)c3)N2C1=O (stereo not given in full)	13.3%	3.5%	.	36.0%	-14.0%
Cc1ccc(SCC(=O)NCCCN2CCOCC2)cc1	4.9%	-8.3%	2.1%	3.1%	4.9%
CC(C)CCNC(=O)c1cc(-c2cccs2)nc2ccccc12	?	?	.	-0.8%	4.6%
Cc1ccc2nc(Nc3nc(CSc4nnc(C)s4)cc(=O)[nH]3)nc(C)c2c1	?	14.6µM*	-2.5%	16.7%	-4.5%
COc1ccc(/C=N/Nc2nc(Nc3ccccc3)nc(N3CCCC3)n2)cc1	?	?	4.6%	2.82µM*	-5.7%
CCn1c2c(c(C)cc1=O)C(=O)CC(C)(C)C2	-29.5%	-22.9%	0.0%	12.3%	1.1%
COc1cccc(CC(=O)Nc2ccc(S(=O)(=O)N3CCCCC3)cc2)c1	?	?	1.2%	.	.
